About 79,000 compounds went through this panel and 15% of them were active in at least one assay; those are over-represented in the sample as a whole. The source made the active and inactive calls. No stated cut-off is given here; in the data, active means growth inhibition above about 70%; inactive means the rest.
What was measured:
[1] = NCI Yeast Anticancer Drug Screen. Data for the rad50 strain (AID 155);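 further: 0% = growth of vehicle-only cultures of the same strain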; conditions: S. cerevisiae rad50 strain growth inhibition; at 50.0 µM; active compounds read high
In short: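 Inhibition values express reduced yeast growth in compound-treated cultures relative to vehicle-treated controls.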

[2] = NCI Yeast Anticancer Drug Screen. Data for the mec2-1 strain (AID 157); conditions: S. cerevisiae mec2-1 strain, at 50.0 µM, active compounds read high
In short: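 Vehicle-treated cultures served as reference for growth inhibition of compound-exposed mec2-1 yeast.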

[3] = NCI Yeast Anticancer Drug Screen. Data for the sgs1 mgt1 strain (AID 161);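 further: 0% = growth of cultures given vehicle only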; conditions: S. cerevisiae sgs1 mgt1 strain, at 50.0 µM, active compounds read high
In short: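 Inhibition of yeast growth, normalised to vehicle-treated controls, is reported for a strain bearing genetic alterations in DNA damage repair.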

[4] = NCI Yeast Anticancer Drug Screen. Data for the cln2 rad14 strain (AID 165);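 further: 0% = growth equal to vehicle treated cultures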; conditions: S. cerevisiae cln2 rad14 strain, at 50.0 µM, active compounds read high
In short: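 Each compound was tested on cln2 rad14 yeast. Inhibition of growth was calculated against vehicle-exposed controls.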

[5] = NCI Yeast Anticancer Drug Screen. Data for the bub3 strain (AID 167); conditions: S. cerevisiae bub3 mutant strain, at 50.0 µM, active compounds read high
In short: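 Steps: expose the mutant yeast strain to compound; grow alongside vehicle-treated cultures; measure growth; express inhibition against the vehicle cultures.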

[6] = NCI Yeast Anticancer Drug Screen. Data for the mlh1 rad18 strain (AID 175); conditions: S. cerevisiae mlh1 rad18 strain growth inhibition; at 50.0 µM; active compounds read high
In short: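 Vehicle-treated cultures served as the reference for growth inhibition in a yeast strain carrying DNA damage repair alterations exposed to each compound.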

Compound	growth inhibition [1]	growth inhibition [2]	growth inhibition [3]	growth inhibition [4]	growth inhibition [5]	growth inhibition [6]
CC(=O)Nc1cc(N)ccc1C	7.15% (inactive)	4.45% (inactive)	1.65% (inactive)	-18.2% (inactive)	10.6% (inactive)	-14.3% (inactive)
O=c1c2ccccc2nc(-c2ccc(Br)cc2)n1NC1OC(CO)C(O)C(O)C1O (stereo not drawn)	7.05% (inactive)	3.05% (inactive)	5.2% (inactive)	-2.2% (inactive)	-9.15% (inactive)	12.6% (inactive)
O=C1NC(N2CCOCC2)=N/C1=C\c1ccccc1O	-1.3% (inactive)	-26% (inactive)	-7.8% (inactive)	-8.65% (inactive)	16.1% (inactive)	81.2% (active)
O=C1c2ccccc2C(=O)N1c1cccc2ccccc12	51.4% (inactive)	8.2% (inactive)	26.6% (inactive)	-19.4% (inactive)	55.7% (inactive)	62% (inactive)
CCCCCc1c2c(c(CCCCC)c3c1-c1cccc4cccc-3c14)-c1ccc(C)cc1C2	-29.7% (inactive)	-9.95% (inactive)	-30.9% (inactive)	-18.1% (inactive)	-0.3% (inactive)	-19.4% (inactive)
CCOC(=O)C(=N\Nc1ccccc1Br)/C(C)=N\NC(N)=S	50% (inactive)	19.6% (inactive)	56.9% (inactive)	14.7% (inactive)	9.3% (inactive)	33% (inactive)
O=C(O)/C=C/SCc1ccccc1	10.2% (inactive)	-13.2% (inactive)	0.8% (inactive)	-4.3% (inactive)	1.4% (inactive)	-3.05% (inactive)
CN(C)Cc1cc(C(=O)/C=C/c2c(Cl)cccc2Cl)cc(CN(C)C)c1O	-32% (inactive)	-17.6% (inactive)	-3% (inactive)	-31.2% (inactive)	-0.75% (inactive)	-18.9% (inactive)
CC(=O)OCC(OC(C)=O)C(OC(C)=O)C(OC(C)=O)C(OC(C)=O)c1cnn(-c2ccccc2)n1 (stereo not drawn)	15.9% (inactive)	-1.85% (inactive)	11.6% (inactive)	32.1% (inactive)	6.05% (inactive)	-10.6% (inactive)
CSCCCO	-12.8% (inactive)	-20.6% (inactive)	10.5% (inactive)	-39.1% (inactive)	-2.45% (inactive)	-7.4% (inactive)
CCOC=C(C(=O)OCC)C(=O)OCC	22.1% (inactive)	-7.45% (inactive)	-6.5% (inactive)	-1% (inactive)	-10.6% (inactive)	15.6% (inactive)
CC(C)c1ccc(/C=C/C(=O)c2ccc([N+](=O)[O-])cc2)cc1	9.75% (inactive)	2.2% (inactive)	11.7% (inactive)	-13.3% (inactive)	20.9% (inactive)	3.15% (inactive)
CCCCCCC1=CCCC1=O	-3.5% (inactive)	-25.4% (inactive)	-3.35% (inactive)	-3.6% (inactive)	2.55% (inactive)	11.5% (inactive)
CCN(CC)CCOC(=O)Cc1ccccc1	-8.9% (inactive)	-12.7% (inactive)	19.9% (inactive)	7.65% (inactive)	6.5% (inactive)	0.9% (inactive)
Cc1nn(C(=O)c2ccncc2)c2c1C(c1cccc([N+](=O)[O-])c1)SC(N)=N2 (stereo not drawn)	-55.5% (inactive)	-45.6% (inactive)	-32.2% (inactive)	2.1% (inactive)	-10.6% (inactive)	-28.2% (inactive)
CCCCOC(=O)c1ccc(NC(=O)Nc2cc([N+](=O)[O-])ccc2F)cc1	56.4% (inactive)	54.6% (inactive)	63% (inactive)	54.6% (inactive)	12.3% (inactive)	71.2% (active)
Cc1cccc(C)c1NC(=O)/C(=N/NC(N)=S)C(C)C(=O)c1ccc(Cl)cc1 (stereo not drawn)	12.6% (inactive)	6.35% (inactive)	19.6% (inactive)	13.3% (inactive)	4.5% (inactive)	22.3% (inactive)
CCCC[P+](C)(CC[P+](C)(c1ccccc1)c1ccccc1)c1ccccc1 (stereo not drawn)	36.3% (inactive)	80.8% (active)	69% (inactive)	96.5% (active)	98.1% (active)	37.3% (inactive)
O=C1/C(=C/C=C/c2ccccc2)CCC1CNc1ccc(Br)cc1 (stereo not drawn)	-20.2% (inactive)	-11.7% (inactive)	-17.8% (inactive)	16.9% (inactive)	-15.4% (inactive)	9.5% (inactive)

Compound	growth inhibition [1]	growth inhibition [2]	growth inhibition [3]	growth inhibition [4]	growth inhibition [5]	growth inhibition [6]
CCOC(Nc1ccc(Cl)cc1Cl)C(=O)c1ccccc1 (stereo not drawn)	8.65% (inactive)	6.05% (inactive)	-2.8% (inactive)	1.85% (inactive)	11.8% (inactive)	1.8% (inactive)
COc1cccc(N2C(=O)C3c4[nH]c5ccccc5c4C4CCCC4C3C2=O)c1 (stereo not drawn)	-36.5% (inactive)	-47.4% (inactive)	-20.8% (inactive)	-8.15% (inactive)	-50% (inactive)	-22.4% (inactive)
N#Cc1ccc(C=NC23CC4CC(CC(C4)C2)C3)cc1	-12% (inactive)	-10% (inactive)	-6.7% (inactive)	2.4% (inactive)	-2% (inactive)	-4.1% (inactive)
NC(=O)c1cn(C2OC(CO)C(O)C2O)c(=O)[nH]c1=O (stereo not drawn)	14.2% (inactive)	-8.8% (inactive)	-0.1% (inactive)	18.8% (inactive)	-12.7% (inactive)	-5.25% (inactive)
CC#CC(O)(C(=O)OC1CCCN(C)C1)C1=CC=CCC1 (stereo not drawn)	11.7% (inactive)	8.25% (inactive)	13.2% (inactive)	5% (inactive)	-1.75% (inactive)	27.4% (inactive)
Cc1ccncc1S(=O)(=O)O	14.6% (inactive)	8.85% (inactive)	2.3% (inactive)	-12.2% (inactive)	1.7% (inactive)	1.75% (inactive)
CC(=O)Nc1ccc(C(=O)CC(c2ccccc2)N2CCOCC2)cc1 (stereo not drawn)	4.3% (inactive)	14.1% (inactive)	11.9% (inactive)	-19% (inactive)	26.1% (inactive)	2.8% (inactive)
C[C@]1(CO)[C@H]2CC[C@@]34C=C[C@@](CO)(CC[C@H]3[C@]2(C)CC[C@H]1O)C4	5.45% (inactive)	1.05% (inactive)	39.6% (inactive)	6.4% (inactive)	11.7% (inactive)	-48.4% (inactive)
COC(=O)c1cc2ccccc2cc1Nc1ccc2ccccc2c1	2.25% (inactive)	4.7% (inactive)	5.25% (inactive)	-10.3% (inactive)	-0.7% (inactive)	7.3% (inactive)
c1ccc(N=C(c2ccccc2)c2ccccc2)cc1	9.25% (inactive)	-6.65% (inactive)	-6.05% (inactive)	-6.65% (inactive)	-7.65% (inactive)	26.3% (inactive)
CN1CCc2cc3c(cc2C(=O)Cc2ccc4c(c2C1)OCO4)OCO3	-14.7% (inactive)	-13.8% (inactive)	-8.35% (inactive)	10.4% (inactive)	-13.4% (inactive)	-27.3% (inactive)
COc1ccc(C2c3cc4c(cc3OC(Nc3ccccc3)C2C)OCO4)cc1 (stereo not drawn)	9% (inactive)	9.95% (inactive)	30% (inactive)	43.8% (inactive)	27.1% (inactive)	33.6% (inactive)
Cc1ccccc1/C1=C/CCCCCC1	-8.1% (inactive)	11.3% (inactive)	-10.4% (inactive)	-21.6% (inactive)	19.5% (inactive)	-5.05% (inactive)
Oc1ccccc1CNCCNCc1ccccc1O	-12.2% (inactive)	-14.1% (inactive)	1.6% (inactive)	17.6% (inactive)	-4.5% (inactive)	-36.2% (inactive)
ClC(c1ccccc1)(c1ccccc1)C(Cl)(c1ccccc1)c1ccccc1	45.9% (inactive)	5.05% (inactive)	24.1% (inactive)	11.8% (inactive)	4.6% (inactive)	26.9% (inactive)
O=C1CCN2CCC(=O)c3c2c(cc2ccccc32)N1	6.25% (inactive)	-15.8% (inactive)	-4.45% (inactive)	10.3% (inactive)	-12.7% (inactive)	-12.6% (inactive)
CC(=O)OCC(OC(C)=O)C(OC(C)=O)c1cnn(-c2ccccc2)n1 (stereo not drawn)	12.6% (inactive)	-1.5% (inactive)	2.5% (inactive)	17.7% (inactive)	24.6% (inactive)	22% (inactive)
CCOC(=O)C(CC(C)C)NC(=O)c1cnc2ccccc2c1 (stereo not drawn)	26.6% (inactive)	-0.7% (inactive)	25.6% (inactive)	-13.8% (inactive)	26.2% (inactive)	21.9% (inactive)
Cc1ccc2c(c1)CCC(=O)O2	11.4% (inactive)	0% (inactive)	-1.75% (inactive)	-17.2% (inactive)	10.4% (inactive)	3.4% (inactive)

Source: PubChem BioAssay (NCI)
